An excerpt weighted towards active compounds, which were near 8% of everything screened.
SARS PLP yeast = qHTS of Yeast-based Assay for SARS-CoV PLP; S. cerevisiae expressing SARS-CoV PLpro, growth rescue; 0.19% of 330,000 active; Potency, µM (highest dose often 32.9 µM), for inactives: top-dose activity, positive = growth rescue, hits mostly activators; calls by dose curve; further: potency means the concentration at half of the fitted maximal effect; 0% is about no effect; nearly all actives have a fitted effect of over 55% in size
HCV inhibitor = qHTS Assay for Inhibitors of Hepatitis C Virus (HCV) | Huh7.5.1 HCVcc-Cre infection, luciferase reporter, 44 h | AID 651820, 2012 | 3.4% of 340,000 active | Potency, µM (titrated, usually from 41.8 µM), for inactives: top-dose activity change, negative = inhibition, most hits filed as inhibitors; active means well fitted inhibition curve with a large enough effect; inconclusive means small, poorly fitted or top-dose-only effect, or another doubt; inactive means no such curve, though single readings can be large or run the other way; further: potency means the concentration at half of the fitted maximal effect; on the % scale 0 is the no-effect control and ±100 the full control effect
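Cells (1,000/well) were plated 4 h before compound, then infected with HCVcc-Cre virus (~0.5 moi). After 44 h further culture, infection was read as luciferase luminescence following a 15 min substrate incubation at room temperature.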
LASV entry inh = qHTS for Inhibitors of binding or entry into cells for Lassa Virus; Lassa virus pseudotype entry inhibition, cell reporter; Potency, µM (highest dose often 37.9 µM), without a hit: at the highest dose activity change, negative = inhibition, actives largely listed as inhibitors; 1.2% of 300,000 active; AID 540256, 2011; calls by dose curve; tested in HEK293 cells; further: potency means the concentration at half of the fitted maximal effect; on the % scale 0 is the no-effect control and ±100 the full control effect; nearly all actives have a fitted effect of over 50% in size
MARV entry inh = qHTS for inhibitors of binding or entry into cells for Marburg Virus. Potency, µM (series often up to 37.8 µM), without a hit: at the top dose activity change, negative = inhibition, actives largely listed as inhibitors. Marburg virus pseudotyped entry inhibition, cell reporter. 1.8% of 300,000 active; calls by dose curve; tested in HEK293 cells; further: potency means the concentration at half of the fitted maximal effect; on the % scale 0 is the no-effect control and ±100 the full control effect
FMDV antiviral = High Throughput Screening for Foot and Mouth Disease Virus Antivirals; 1.2% of 410,000 active; Potency, µM (titrated, usually from 57.9 µM), for inactives: at the highest dose activity change, negative = inhibition, hits mostly inhibitors; AID 1159524, 2015; FMDV antiviral cell-based qHTS; calls by dose curve; tested in HEK293T cells; further: read-out not given here; potency means the concentration at half of the fitted maximal effect; on the % scale 0 is the no-effect control and ±100 the full control effect; nearly all actives have a fitted effect of over 45% in size
HCMV antiviral = qHTS Assay for inhibitors of the human cytomegalovirus (HCMV); HFF cells, HCMV-luciferase reporter, 72 h; stronger effect = lower value; activity change, negative = inhibition, % at 57.5 µM; 4.5% of 410,000 active; AID 1259415, 2018; in the data active means activity change below about -60%; inconclusive means no clear call, values can overlap the other calls; inactive means above about -39%; further: on the % scale 0 is the no-effect control and ±100 the full control effect
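Steps: HFFs plated, 16 h 37C; compounds added; HCMV-luciferase added to MOI 1 PFU/cell; 72 h 37C; OneGlo reagent, 5 min room temperature; luminescence read, normalized to controls.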
* marks the source's active call; other numbers are inactive results; ? = inconclusive; nt = not tested or not shown; [ ] = dose if it differs, or a comment.

SMILES	SARS PLP yeast	HCV inhibitor	LASV entry inh	MARV entry inh	FMDV antiviral	HCMV antiviral
CCCCN(C(=O)CCOc1ccc(OCC)cc1)c1c(N)n(Cc2ccccc2)c(=O)[nH]c1=O	nt	nt	nt	nt	-22.6%	-19.3
CC(C)(C)C(=O)Oc1ccc2cc(-c3ccc4ccccc4n3)c(=O)oc2c1	23.2%	6.8%	17.4%	15.7%	6.7%	-2.7
COc1cc(C(=S)N2CCOCC2)ccc1OS(=O)(=O)c1ccc(NC(C)=O)cc1	9.1%	?	?	?	12.6µM*	-72.9*
Cc1nc2ccccn2c(=O)c1NC(=O)c1ccc(C(F)(F)F)cc1	nt	nt	16.9%[46.1 µM]	nt	14.6%	35.2
COc1ccc(CCNC(=O)CCS(=O)(=O)c2cc(Br)cc3c2N(C(C)=O)CC3)cc1OC	nt	nt	1.9%[46.1 µM]	-12.8%[46.1 µM]	5.1%	-1.2
Cc1ccc(S(=O)(=O)c2c(Nc3cc(F)ccc3F)sc(C(=O)c3ccc(F)cc3)c2N)cc1	nt	nt	?	?	?	-64.9*
C=CCN(c1ccccc1)S(=O)(=O)c1cccc(C(=O)Nc2cccc(C)n2)c1	-1.7%	14.1µM*	?	?	?	-24.8
COc1ccc(-c2nn(-c3ccccc3)cc2C(=O)N2c3ccc(C)cc3C3CN(C)CCC32)cc1 (stereo not given)	0.5%	-24.9%	11.2µM*	?	-2.8%	?
COc1cc(OC)c2c(-c3cccc(-c4cccc(C)c4)c3)cc(=O)oc2c1	-10.2%	4.47µM*	nt	nt	?	-34.9
CSc1nc(C)cc(OCCNS(=O)(=O)c2cc(C)ccc2C)n1	18.8%	22.4µM*	16.2%	-8.8%	9.0%	-8.3
Cc1cc(C)c(C)c(S(=O)(=O)N2CCN(c3ccccn3)CC2)c1C	-20.4%	?	nt	nt	-5.3%	-38.8
COc1cccc(-c2nn3c(=O)cc(CN4CCN(C(=O)COc5ccccc5C)CC4)nc3s2)c1	nt	nt	18.0%[46.1 µM]	nt	3.55µM*	12.9
O=C(Cn1c(=O)n(-c2ccccc2)c(=O)c2sc3ccccc3c21)NC1CCCC1	nt	nt	29.7%[46.1 µM]	14.4%[46.1 µM]	-18.9%	-22.9
COc1ccc2ccccc2c1CN1CCN(Cc2ccccc2)CC1	-7.2%	-11.9%	?	?	nt	-74.7*
COc1ccc(NC(=O)c2c(-c3ccc(C)cc3)nnc3ccccc23)c(OC)c1	nt	nt	-0.1%[46.1 µM]	nt	2.9%	0.0
COc1ccc(-c2coc3c(C(=O)Nc4cc(OC)c(OC)c(OC)c4)cccc23)c(C)c1	nt	nt	nt	nt	?	-64.9*
CC1=C(C(=O)Nc2ccc(C)cc2)C(c2ccco2)NC(=O)N1 (stereo not given)	7.9%	20.1%	-10.7%	14.6%	-20.6%	-8.4
COC1=C(C)C(=O)C2=C(C1=O)C(CO)N1C(C#N)C3CC4C(C1C2N1CCOC41)N3C (stereo not given)	nt	nt	?	?	?	-99.2*
CC(C)Cn1c(SCC(=O)N2CCc3ccccc3C2)nc2cc(Cl)ccc2c1=O	8.4%	-8.8%	-0.4%	-8.9%	0.0%	-20.2
CC(=O)c1ccccc1-c1ccc2c(c1)CC(CNC(=O)C[C@@H]1C[C@@H](C)NC(=S)N1)O2 (stereo not given in full)	nt	nt	nt	nt	-9.3%	nt
CCCCOc1ccc(N(CC(=O)NC(C)(C)CC)C(=O)CCC(=O)Nc2ccccn2)cc1	0.7%	9.0%	?	8.91µM*	-6.9%	53.2
Cc1ccc(C)c(N2CCN(C(=O)C34CC5CC(C3)CC(n3nnc(C)n3)(C5)C4)CC2)c1	-4.0%	17.8µM*	?	?	?	-38.0
CN1CCN(CCCCOc2ccccc2C=O)CC1	0.3%	10µM*	?	?	-13.2%	-27.9
Cc1ccc(NC(=O)CCn2c(=O)c3cccn3c3ccccc32)c(C)c1	-2.4%	?	nt	nt	?	?
COC(=O)c1nnn(-c2ccc(F)c(Cl)c2)c1C(=O)OC	-1.8%	-0.2%	15.3%	4.6%[46.1 µM]	3.4%	-4.0
SMILES	SARS PLP yeast	HCV inhibitor	LASV entry inh	MARV entry inh	FMDV antiviral	HCMV antiviral
Cn1cccc1C(=O)OCc1csc(-c2ccccc2)n1	-20.2%	-21.6%	?	?	-5.5%	261.0
O=C(CC1NCCNC1=O)Nc1ccccc1F (stereo not given)	nt	nt	3.5%[46.1 µM]	-10.7%[46.1 µM]	-12.2%	3.0
O=C(Nc1ccc([N+](=O)[O-])cc1)c1ccc(Cn2cc([N+](=O)[O-])cn2)cc1	0.7%	?	nt	nt	?	-67.6*
CCN(c1cccc(C)c1)S(=O)(=O)c1ccc2c(c1)CCN2C(C)=O	-2.7%	11.2µM*	?	?	?	?
Cc1ccc(NC(=O)C2CC(O)CN2C(=O)OCc2ccccc2)c(C)c1 (stereo not given)	-1.3%	17.4%	5.0%[46.1 µM]	0.4%[46.1 µM]	-3.6%	-62.9*
O=C(CN1C(=O)C2CCCCN2c2ccc(C(=O)N3CCCC3)cc21)NCc1cccc(Cl)c1 (stereo not given)	nt	nt	-15.9%[46.1 µM]	nt	28.9%	3.6
C=C[C@@H]1c2ccccc2N(S(=O)(=O)c2ccc(C)cc2)[C@H](c2ccc(OC(C)=O)cc2)C1(C#N)C#N	0.4%	?	nt	nt	-26.6%	?
CCOc1ccccc1N(CC(=O)Nc1ccc(OC)c(Cl)c1)S(=O)(=O)c1ccccc1	nt	nt	?	nt	-7.1%	-62.0*
O=C(c1cccs1)N1CCN(c2nc3ccccc3s2)CC1	-2.3%	-12.3%	nt	nt	?	-36.1
OCC[n+]1ccc(/C=C/c2c[nH]c3ccccc23)cc1	-11.0%	3.55µM*	?	-33.7%	-9.5%	-98.6*
COc1ccc(N(C)C(=O)c2oc(=O)c3ccccc3c2-c2ccc(C)cc2)c(OC)c1	-2.4%	10µM*	?	-29.8%[46.1 µM]	?	-11.3
CCOC(=O)c1[nH]c2ccc(OC)cc2c1NC(=O)c1nonc1C	4.5%	?	2.0%	10.0%	-6.7%	21.7
N#CCSc1nnc(COc2cccc3ccccc23)n1-c1ccccc1	-3.6%	?	?	?	14.1µM*	-14.9
Cc1cc(SCC(=O)NN)c2cc(Br)ccc2n1	0.9%	2.9%	?	-10.0%[46.1 µM]	26.6%	-66.5*
C/C(CCN1CCc2nc(-c3ccccc3)c(-c3ccccc3)cc2C1)=N\O[C@H](C)CN1CCCCc2nc(C)c(C)cc21	nt	nt	nt	24.9%[14.2 µM]	nt	nt
CCCC/C=C1/CCC(CN(C)C)C1=O (stereo not given)	nt	?	6.6%[46.1 µM]	5.4%	28.2µM*	nt
CCn1c(C)c(C)c2cc(C(=O)Nc3cccc(Cl)c3)ccc21	-13.6%	2µM*	-21.3%	?	1.2%	21.9
CCc1nn(CC(=O)N(C)Cc2ccccc2)c(=O)c2cc3sccc3n12	nt	nt	nt	-28.4%[46.1 µM]	-19.3%	2.7
Clc1ccc(-n2cccc2CN2CCOc3ccc(CN4CCOCC4)cc3C2)nc1	nt	nt	nt	nt	-6.0%	nt
COc1ccc(-c2cc(-c3ccccc3)nc(N3CCCC3)n2)cc1OC	-5.0%	3.55µM*	-6.0%	-28.2%	-12.5%	1.7
CC1(C)Cc2nc3sc4c(N(CCO)CCO)ncnc4c3cc2CO1	3.9%	9.4%	-0.4%	4.4%	11.9%	42.8
Brc1ccccc1CN1CCC(N2CCCCC2)CC1	8.6%	3.98µM*	?	-23.4%	-9.1%	-0.7
O=C(NCCc1csc(-c2cccnc2)n1)c1cccc(C(F)(F)F)c1	nt	nt	-19.5%[46.1 µM]	nt	?	?
CCOC(=O)c1cc(S(=O)(=O)Nc2ccc(Br)c(C)c2)[nH]n1	nt	nt	27.2%[46.1 µM]	nt	61.8%	0.6

Assay outcomes: PubChem BioAssay, National Center for Advancing Translational Sciences (NCATS)
